Source: PubChem BioAssay (NCI)
The panel holds about 83,000 compounds, 20% with a hit somewhere; the sample as a whole holds those more often.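 Single-concentration screen, 48 h exposure, 96-well plates. Endpoint: percent growth. Below 10 = active.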 Values without a mark were called inactive. Active and inactive are the calls of the source.

Each compound was assayed on T-47D breast (assay: NCI-60 one-dose screen, 48 h (100 = growth as untreated, 0 = no growth, -100 = all killed)). Details: 10 µM unless noted.
Description: Growth inhibition of the T-47D human tumor cell line is measured as a screen for anti-cancer activity. Cells are grown in 96 well plates and exposed to the test compound for 48 hours. Compounds are tested at a single concentration, which is 10^-5 M for most compounds. The reported endpoint is percent growth (GI% or GIPRCNT), where numbers from 0 - 100% represent growth inhibition, and numbers from -100% - 0 represent cell death. For example, a value of 40 represents 60% growth inhibition. A value of 0 means no net growth occurred over the course of the experiment. A value of -40 indicates 40% of cells at the beginning of the experiment died by the end of the experiment. A value of -100 means all cells are dead at the end of the experiment.
NCI-60 Human Tumor Cell Lines Screen was performed using the standard one-dose NCI protocol, which is described in more detail at https://dtp.cancer.gov/discovery_development/nci-60/default.htm.
Compounds with GIPRCNT values below 10 were considered active. Activity score was based on GIPRCNT using the following formula: […]
Score is 0 for GIPRCNT values of 100 or above, 50 for GIPRCNT values of 0, and 100 for GIPRCNT values of -100.

| SMILES | growth |
| --- | --- |
| C=CCN(/C=C/CN(CC=C)CC=C)CC=C | 101% |
| O=Nc1c2cccnc2n2nnc3ccc(Cl)cc3c12 | 12.1% |
| COc1cc(/C=N/OC(=O)Nc2ccccc2)cc(OC)c1OC | 100% |
| COC(=O)N/N=C/c1coc2ccc(Cl)cc2c1=O | 83% |
| CCOC(=O)Nc1cc(-c2ccc(C)c(NS(C)(=O)=O)c2)nn2c(C)nnc12 | 23.3% |
| COC(=O)C1CCN(S(=O)(=O)c2ccc(-c3ccccc3)cc2)CC1 | 102% |
| COC(=O)[C@H](Cc1cn(C)cn1)NC(=O)[C@@H](NC(=O)Nc1cc(C(F)(F)F)cc(C(F)(F)F)c1)C(C)C | -71.8% [100 µM] (active) |
| O=C(CC1Sc2ccccc2NC1=O)NNc1cccc(Cl)c1Cl (stereo not given) | 73% |
| O=[N+]([O-])c1ccc(NS(=O)(=O)c2ccc(Cl)c(Cl)c2)cc1 | 60.2% |
| COc1ccc2c(c1)CC[C@@H]1[C@@H]2CC[C@]2(C)[C@@H](O)C(=O)C[C@@H]12 | 106% |
| COc1ccc(-c2nc3sc4c(c3c(=O)[nH]2)CCCCCC4)cc1 | 64.2% |
| COc1cc(NC(=O)NCc2ccco2)ccc1-c1ccc(NC(=O)NCc2ccco2)cc1OC | 40.9% |
| Cc1cn(C(C=O)OC(C=O)CO)c(=O)[nH]c1=O (stereo not given) | 99.6% |
| CC(=O)Nc1c(Cl)cc2c(c1Cl)Cc1cc([N+](=O)[O-])ccc1-2 | 53.4% |
| Cc1ccc(N/N=C(/C(=O)c2ccc(Cl)cc2)c2nc(C)cc(=O)[nH]2)cc1 | 88.3% |
| O=C1c2cccc(NCCN=Cc3ccccc3O)c2C(=O)c2c(NCCN=Cc3ccccc3O)cccc21 | 18% |
| CCN1CC2=C(Nc3nc(SC)[nH]c(=O)c3C2c2cc(OC)c(OC)c(OC)c2)/C(=C/c2cc(OC)c(OC)c(OC)c2)C1 (stereo not given) | 97.5% |
| C1CCC(C(CC2CCCCN2)C2CCCCC2)CC1 (stereo not given) | -48.9% (active) |
| COc1ccc(N2CCN(CC(=O)N3CCN(c4nnc(-c5ccccc5)c(-c5ccccc5)n4)CC3)CC2)cc1 | 20.1% |
| COc1ccc(C2CC(c3ccc4c(c3)OCO4)=NN2C=O)cc1 (stereo not given) | 99.2% |

| SMILES | growth |
| --- | --- |
| c1ccc2nc(N/N=C3\CCCCC3C3CCCCC3)ccc2c1 (stereo not given) | 40.4% |
| CCCCN=C(N)c1ccc(OCCSCCOc2ccc(C(N)=NCCCC)cc2)cc1 | 26.3% |
| C/C=C(/C(=C/C)c1ccc(O)cc1)c1ccc(O)cc1 | 53.5% |
| CC(=O)N1N=C(c2ccc(Cl)cc2)CC1c1c(C)nn(-c2ccccc2)c1N(C)Cc1ccccc1 (stereo not given) | 59.6% |
| COc1ccc2c(=O)c(OC)c(-c3cc(OC)c(OC)c(OC)c3)oc2c1 | 76.1% |
| O=C1NC(=O)/C(=C\c2ccco2)S1 | 95.4% |
| CC12CCC3C(=CCc4cc(O)ccc43)C1CCC2=O (stereo not given) | 104% |
| CCOc1cc(/C=C/C(=O)C(C(=O)/C=C/c2ccc(OC(=O)CNc3nc4ccccc4[nH]3)c(OCC)c2)C(=O)CNc2nc3ccccc3[nH]2)ccc1OC(=O)CNc1nc2ccccc2[nH]1 | 37.3% |
| O=Cc1ncc(-c2ccc(C(F)(F)F)cc2)c(NC2CCCCCC2)n1 | -19% [100 µM] (active) |
| CC[n+]1c(/C=C/c2ccc(N3CCCC3)cc2)cccc1/C=C/c1ccc(N2CCCC2)cc1 | -61% (active) |
| CCOC(=O)C1=CCC(n2cc(C)c(=O)[nH]c2=O)O1 (stereo not given) | 99.1% |
| COc1cc(C2CC(c3ccc(C)cc3)=NN2C=O)ccc1OCCN(C)C (stereo not given) | 90.6% |
| CCCCCc1c(C)[nH]c(/C=C2\N=C(c3ccc[nH]3)C=C2Oc2ccc(Cl)cc2)c1C | -38.1% [100 µM] (active) |
| O=C1c2cc3c(cc2-c2c1c1ccc(Cl)cc1c(=O)n2CCCNCCO)OCO3 | -67.1% (active) |
| O=C1C=CC(=O)N1c1ccccn1 | 106% |
| CC(C)N(Cc1ccccc1)c1c(S)ssc1=S | 18.2% |
| COc1ccc(C(=O)/C=C/c2ccc(C)cc2)cc1OC | 59.3% |
| COc1ccc2[nH]c(=O)c(CNc3ccc(Nc4nccc(-c5ccc(Cl)cc5)n4)cc3)cc2c1 | 65.9% |
| COc1cccc(C2=NN(C(C)=O)C(c3cc(OC)c(OC)c(OC)c3)C2)c1 (stereo not given) | 35.2% |
| CC(=O)Nc1ccc(C(=O)COc2cccc(/C=C3\CCc4ccccc4C3=O)c2)cc1 | 67.9% |
